G9a block = qHTS Assay for Inhibitors of Histone Lysine Methyltransferase G9a | Histone-lysine N-methyltransferase EHMT2 (Homo sapiens), Q96KQ7 | G9a H3K9 monomethylation, AlphaScreen, 2 h | Potency, µM (titrated, usually from 102 µM), inactives show top-dose activity, negative = inhibition, hits mostly inhibitors | 350,000 tested, 8.8% active | AID 504332, 2011; also: potency is read from the fitted curve at half-maximal effect; % is scaled to controls: 0 for no effect and ±100 for the full control effect; nearly all actives have a fitted effect of over 75% in size
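G9a (20 nM) preincubated 15 min RT with compounds, then 500 nM biotinylated H3K9 peptide and 20 uM SAM added; 2 h RT reaction. Monomethyl-H3K9 product detected by AlphaScreen with anti-H3K9me1 antibody, streptavidin donor and anti-rabbit IgG acceptor beads.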
L3MBTL1 inh = qHTS Assay for the Inhibitors of L3MBTL1; AlphaScreen L3MBTL1–H3K9me1 peptide binding; Potency, µM (series often up to 57.1 µM), inactives show at the highest dose activity, negative = inhibition, actives largely listed as inhibitors; 230,000 tested, 0.66% active; Lethal(3)malignant brain tumor-like protein 1 (Homo sapiens), Q9Y468; also: potency is read from the fitted curve at half-maximal effect; % is scaled to controls: 0 for no effect and ±100 for the full control effect; nearly all actives have a fitted effect of over 60% in size
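Displacement of a biotinylated histone H3(1-15) peptide monomethylated at Lys9 (75 nM) from L3MBTL1 (50 nM) was measured by AlphaScreen after a 30 min room-temperature compound incubation; cefsulodin titration served as intraplate control.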
JMJD2A Tudor inh = qHTS Assay for Inhibitors of JMJD2A-Tudor Domain. Lysine-specific demethylase 4A (Homo sapiens), O75164. AlphaScreen JMJD2A-Tudor / H3K4me3 peptide binding. Potency, µM (doses to about 114 µM), without a hit: top-dose activity change, negative = inhibition, hits mostly inhibitors. 390,000 tested, 4.4% active; also: potency is read from the fitted curve at half-maximal effect; % is scaled to controls: 0 for no effect and ±100 for the full control effect; nearly all actives have a fitted effect of over 50% in size
PI5P4Ka inh = qHTS for Inhibitors of phosphatidylinositol 5-phosphate 4-kinase (PI5P4K). max response, %. 330,000 tested, 1.2% active. PI5P4Kalpha enzyme, ADP-Glo luminescence, 60 min; active compounds read low; active = max response of -50% or lower; inconclusive = between -30% and -50%; inactive = -30% or higher; also: value at the top dose of about 77 µM; % is scaled to controls: 0 for no effect and ±100 for the full control effect
Target sequence (P48426 whole entry, looked up): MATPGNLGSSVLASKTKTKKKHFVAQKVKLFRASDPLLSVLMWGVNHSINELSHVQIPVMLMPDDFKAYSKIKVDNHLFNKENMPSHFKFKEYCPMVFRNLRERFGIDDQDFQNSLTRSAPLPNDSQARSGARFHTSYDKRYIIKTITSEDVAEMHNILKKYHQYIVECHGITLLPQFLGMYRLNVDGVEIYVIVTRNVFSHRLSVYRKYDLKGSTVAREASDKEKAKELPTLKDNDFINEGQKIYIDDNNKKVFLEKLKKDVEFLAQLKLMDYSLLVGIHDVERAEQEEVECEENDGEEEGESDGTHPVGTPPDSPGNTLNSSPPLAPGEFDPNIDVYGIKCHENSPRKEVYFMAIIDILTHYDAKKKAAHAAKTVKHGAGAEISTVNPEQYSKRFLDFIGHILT
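Human PI5P4Kalpha with substrate in 0.038 M HEPES pH 7.4, 0.28 mM EGTA, 0.1% CHAPS, 5% DMSO; reaction started with 5 microM ATP (final), 60 min at room temperature. ADP formed read by ADP-Glo luminescence.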
HP1b chromo inh = HTS for Inhibitors of HP1-beta Chromodomain Interactions with Methylated Histone Tails. Chromobox protein homolog 1 (Homo sapiens), P83916. AID 540317, 2011. 390,000 tested, 0.56% active. Potency, µM (highest dose often 114 µM), for the others: at the highest dose activity change, negative = inhibition, actives largely listed as inhibitors. AlphaScreen HP1-beta / biotin-H3K9me3 peptide binding; also: potency is read from the fitted curve at half-maximal effect; nearly all actives have a fitted effect of over 70% in size
Target sequence (P83916 whole entry, looked up): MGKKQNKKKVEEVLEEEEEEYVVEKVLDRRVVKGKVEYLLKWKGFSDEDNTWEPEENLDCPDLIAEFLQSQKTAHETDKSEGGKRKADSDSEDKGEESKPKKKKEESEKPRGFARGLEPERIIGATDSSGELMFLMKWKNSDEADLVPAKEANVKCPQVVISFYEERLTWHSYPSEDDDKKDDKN
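Compound inhibition of the preformed complex between 50 nM HP1-beta and 50 nM biotinylated H3K9me3 peptide was read by AlphaScreen. Buffer was PBS pH 7.4 with 0.01% Tween-20. Incubations ran 30 min at room temperature, with 10 ug/mL donor/acceptor beads.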
BAZ2B inh = qHTS Assay for Inhibitors of BAZ2B; Bromodomain adjacent to zinc finger domain protein 2B (Homo sapiens), Q9UIF8; AlphaScreen BAZ2B-H3K14Ac peptide displacement; Potency, µM (top dose mostly 114 µM), for the others: at the top dose activity change, negative = inhibition, most hits filed as inhibitors; 360,000 tested, 4.4% active; AID 504333, 2011; also: potency is read from the fitted curve at half-maximal effect; % is scaled to controls: 0 for no effect and ±100 for the full control effect; nearly all actives have a fitted effect of over 60% in size
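AlphaScreen displacement: compounds (up to 110uM) incubated 30 min at room temperature with a preformed 50 nM BAZ2B/50 nM biotinylated H3K14Ac peptide complex in PBS pH 7.4 with Tween-20. Donor and acceptor beads at 10 ug/mL final added, 20 min light-protected before reading.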
An asterisk follows results filed as active; ? = inconclusive; nt = no result given; ! = a repeat was not active; [ ] = another dose, or the depositor's remark. Rows were chosen to be rich in hits. Some 11% of all compounds tested hit in one or more screens of this group. Unless noted, calls follow the shape of the dose curve; as a rule, active = well fitted inhibition curve with a large enough effect; inconclusive = small, poorly fitted or top-dose-only effect; inactive = no such curve, though single readings can be large or run the other way.

SMILES | G9a block | L3MBTL1 inh | JMJD2A Tudor inh | PI5P4Ka inh | HP1b chromo inh | BAZ2B inh
Cc1ccccc1OCc1nc(-c2ccc(Br)o2)no1 | 79µM* | nt | 206% | 1 | 57% | ?
Cc1ccc(S(=O)(=O)Nc2nc3ccc(N)cc3s2)cc1 | 14%[59 µM] | nt | -28% | ? | -1% | -23%
S=c1nc(-c2ccc(Cl)cc2)[nH][nH]1 | 0.56µM* | nt | ? | ? | ? | -26%
CCCCNC(=O)CSc1nc2cc3c(cc2c(=O)n1CCCC(=O)NCc1ccc2c(c1)OCO2)OCO3 | 20%[59 µM] | nt | -1% | nt | 22% | 0%
O=C1CC(/C=C/c2ccccn2)=Nc2ccccc2N1 | 45µM* | nt | 45µM* | 5 | -15% | ?
Brc1cccc(OCCN2CCc3ccccc3C2)c1 | nt | 35% | 14% | 8 | 82% | -3%
COc1cc(C2CC(=O)Nc3c2c(=O)n(C)c2ncnn32)cc(OC)c1OC (stereo not given) | -31%[59 µM] | nt | -12% | nt | 10% | -24%
COc1cc(C2C(C(=O)c3ccco3)=C(O)C(=O)N2CCc2ccccc2)ccc1O (stereo not given) | 40µM* | -13% | ? | -1 | 16% | ?
O=C(CSC1=NCCS1)Nc1nc2c(s1)CCCC2 | 40µM* | -23% | -35% | ? | -10% | ?
CCOC(=O)C1=C(COC(=O)/C=C/c2ccc(OC)cc2)NC(=O)NC1C (stereo not given) | -24% | -6% | -5% | 2 | 10% | 3%
CNC(=O)CSc1nc(-c2ccccc2)c(-c2ccccc2)[nH]1 | -50% | -7% | -32% | nt | -4% | -38%[57.1 µM]
COc1ccc(O)c(C(=O)c2cnc3nc4ccccc4n3c2)c1 | 32µM* | -10% | -34% | -18 | 21% | -7%
COc1ccc(N2CC3=C(C2=O)C(c2ccc(Br)cc2)NC(=O)N3C)cc1 (stereo not given) | 5%[59 µM] | nt | -14% | nt | 44% | -29%
CCOC(=O)CSC1=C(C#N)C(c2ccccc2OCC)C(C#N)C(=O)N1 (stereo not given) | ? | -9% | -25% | nt | 19% | -25%
Cc1ccc(/C(O)=C2/C(=O)C(=O)N(c3ccccn3)C2c2ccc(F)cc2)cc1 (stereo not given) | 40µM* | 1% | -11% | 0 | 6% | -31%
COc1ccc(-c2cc(C(=O)Nc3sc4c(c3C#N)CCCC4)c3ccccc3n2)cc1 | 15%[59 µM] | -14% | -29% | 1 | -10% | -11%
COc1cc(OC)c(OC)cc1CN1CCCC(C(=O)c2sccc2C)C1 (stereo not given) | nt | 31% | -31% | 3 | 1% | -25%
CCc1nnc(NC(=O)c2nc(S(=O)(=O)Cc3ccc(C)cc3)ncc2Cl)s1 | 45µM*! | nt | 14µM*! | -17 | -15%[57 µM] | ?
Cc1ccc2[nH]c(=O)c3cc(C(=O)NC(C)C)sc3c2c1 | -5% | nt | 32µM* | 7 | 36%[57 µM] | -17%
C=CCN1CCc2c(cc(O)c(O)c2Br)[C@@H](c2ccccc2)C1 | 8.9µM* | nt | ? | -8 | 7% | nt
Cc1ccc(CN2CCCn3nc(C(=O)NCc4ccc(N(C)C)cc4)cc3C2=O)cc1 | 14µM* | nt | ? | nt | 0% | ?
CCCOc1ccc(NC(=O)CC2C(=O)N(c3cccc(OC)c3)C(=O)N2Cc2cccs2)cc1 (stereo not given) | ? | nt | -5% | nt | 23% | -17%
COCCOC(=O)c1c(NC(=O)CSc2cccc[n+]2[O-])sc(C(N)=O)c1C | 2.5µM* | 18% | -17% | 2 | 32% | ?
CCc1nnc(N/N=C/c2ccc(-c3ccc([N+](=O)[O-])cc3)o2)n1N | ? | ? | -31% | 1 | 6% | ?
COc1ccccc1C(CC(=O)O)NS(=O)(=O)c1ccc2c(c1)N(C(C)=O)CC(C)O2 (stereo not given) | nt | nt | 24% | -6 | 51% | -3%
SMILES | G9a block | L3MBTL1 inh | JMJD2A Tudor inh | PI5P4Ka inh | HP1b chromo inh | BAZ2B inh
Cc1c(Cl)cccc1NC(=O)Cn1c(CCC(=O)O)ccc1-c1ccc(Cl)cc1 | ? | -1% | 35µM* | -10 | ? | 56µM*
O=C1CCN(Cc2ccccc2)C=C1c1ccc2ccccc2c1 | nt | -13% | 45µM* | -2 | -17% | nt
CCOC(=O)Cn1c(=O)oc2cc(S(=O)(=O)N3CCN(c4ccc(Cl)cc4)CC3)ccc21 | -9%[59 µM] | nt | -25% | nt | 18% | -7%
CCOc1cccc(/C(O)=C2/C(=O)C(=O)N(Cc3ccco3)C2c2ccncc2)c1 (stereo not given) | 45µM* | 3% | ? | -1 | 42% | ?
COC(=O)c1c(NC(=O)c2nc(SCc3ccccc3C)ncc2Cl)sc2c1CCCC2 | 30%[59 µM] | nt | -25% | nt | 64% | 24%
COc1ccc(CNC(=O)CCc2nc3cccnc3n2Cc2ccccc2)cc1 | -3%[59 µM] | nt | -9% | nt | 32% | -6%
CCOc1ccccc1C=C1SC(=S)NC1=O | nt | nt | ? | -66* | ? | nt
CC(C)N1CCc2c(sc(NC(=O)c3ccc(S(=O)(=O)N(C)C4CCCCC4)cc3)c2C(N)=O)C1 | -23%[59 µM] | nt | ? | nt | 34% | 3%
O=S(=O)(c1ccccc1)N1CCN(S(=O)(=O)c2ccccc2)CC1 | nt | nt | -4% | nt | 12% | nt
COc1ccc(Br)c(C(=O)N(C)CC(=O)Nc2ccc(N3CCOCC3)cc2)c1 | 20µM* | 0% | -16% | 1 | 4% | 1%
COc1ccccc1CNC(=O)CSc1nc(-c2ccccc2)cn1N | -35%[12.7 µM] | nt | -24% | nt | 2% | ?
O=C(COc1ncnc2ccccc12)NCc1ccc2c(c1)OCO2 | 5%[12.7 µM] | 3% | -5% | 6 | 6% | -3%
Clc1ccc(OCCOCCN2CCc3ccccc3C2)c(Cl)c1 | -4%[59 µM] | 6% | 12% | 3 | 71% | 9%
O=C(CSCc1ccc(F)cc1)NCc1ccc(F)cc1 | 18%[59 µM] | nt | 100µM*! | -4 | 28% | 0%
Cc1ccc(-n2c(SCC(=O)OC(C)C)nnc2-c2ccccn2)cc1 | -8%[59 µM] | -16% | 50µM* | nt | 18% | 50µM*
O=C(CONS(=O)(=O)c1ccc(Cl)cc1)NCCNc1ncc(C(F)(F)F)cc1Cl | 56µM* | -6% | -17% | 15 | 28% | -16%
Cc1cc(C)cc(NC(=O)C(Cc2ccccc2)N2Cc3ccccc3C2=O)c1 (stereo not given) | -12%[59 µM] | nt | -16% | nt | -9% | 1%
O=c1c2cc3c(cc2nc2sc(Nc4ccc(F)c(Cl)c4)nn12)OCO3 | 14%[59 µM] | nt | -2% | nt | 48% | 29%
Cc1ccc(-n2c(Cc3ccccc3)n[nH]c2=S)cc1 | 2.2µM* | 0% | 7.1µM* | nt | -5% | -23%
COc1ccc(C(=O)C=Cc2cccs2)c(O)c1 | nt | nt | 45µM* | 12 | ? | nt
COc1ccccc1/C=C/c1nc(C#N)c(N2CCN(C)CC2)o1 | -20%[59 µM] | nt | -13% | nt | 15% | -34%
Cc1ccc(C)c(-n2c(SCC(=O)N3CCCC3)nnc2-c2ccccn2)c1 | 8%[59 µM] | -11% | ? | 0 | 31% | 32µM*
